CYP2C19 inhib: inhibitors of human CYP2C19 | P33261 | CYP2C19 Supersomes, luciferin-H EGE luminescence, 30 min | inhibition, % at 5 µM | 96,000 compounds, 21% hits | AID 778;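 active = CYP2C19 inhibition above a set limit at 5 µM in the primary screen, cut at about 50% in these data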
D1 allo mod: allosterically modulates the human D1 dopamine receptor; P21728; B-score at 10 µM; HEK293 D1, CRE-luciferase, dopamine EC30 potentiation; actives deviate in either direction; AID 641; 58,000 compounds, 5.9% hits;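 active = luminescence count or its row- and column-corrected plate score outside the 99.7% band of the plate's sample wells, on either side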
CYP2C9 inhib: blocks human cytochrome P450 2C9. P11712. CYP2C9 Supersomes, luciferin-H conversion, luminescence. inhibition, % at 5 µM. 96,000 compounds, 20% hits;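 active = blocking of liver enzyme CYP2C9 beyond about 50% at 5 µM, limit read from the data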
Target sequence (P11712 whole entry, looked up): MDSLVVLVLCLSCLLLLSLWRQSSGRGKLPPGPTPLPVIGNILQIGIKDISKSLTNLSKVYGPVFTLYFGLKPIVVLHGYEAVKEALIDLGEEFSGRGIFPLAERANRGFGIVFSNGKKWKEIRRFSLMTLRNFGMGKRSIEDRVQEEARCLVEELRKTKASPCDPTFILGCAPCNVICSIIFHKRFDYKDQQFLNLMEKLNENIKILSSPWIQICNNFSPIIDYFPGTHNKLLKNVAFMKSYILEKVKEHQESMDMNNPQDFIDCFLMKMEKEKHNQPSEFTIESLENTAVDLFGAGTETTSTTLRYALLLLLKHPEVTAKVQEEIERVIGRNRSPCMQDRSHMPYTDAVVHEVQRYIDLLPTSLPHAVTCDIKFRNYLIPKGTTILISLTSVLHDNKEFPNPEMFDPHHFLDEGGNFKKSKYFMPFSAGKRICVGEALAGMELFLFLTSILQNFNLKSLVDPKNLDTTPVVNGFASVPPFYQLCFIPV
CYP2C9 act: activators of human CYP2C9 | AID 1024 | recombinant CYP2C9, luciferin-H conversion, luminescence; stronger effect = higher value; factor 1 = untreated enzyme, 0 = blocked | 96,000 compounds, 1.4% hits | activation factor at 5 µM;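 active = activation factor of 2 or more for CYP2C9 at a 5 µM dose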
CYP2C19 act: activators of human cytochrome P450 2C19. recombinant CYP2C19, luciferin-H EGE luminescence; stronger effect = higher value; 0 = fully inhibited enzyme, 1 = untreated enzyme. activation factor at 5 µM. 96,000 tested, under 10 active. P33261;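 active = activation factor of at least 2 at 5 µM in the primary screen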
DAT uptake mod: modulates human dopamine transporter uptake under cocaine | Q01959 | LLC-PK1 hDAT cells, [14C]-dopamine uptake with cocaine IC80; actives deviate in either direction | B-score at 10 µM | 110,000 compounds, 1.3% hits | AID 449768;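 active = Z score or B-score, a plate-position-corrected score, falls beyond the plate's 99.7% confidence bounds, in either direction; inactive = both scores lie inside the 99.7% bounds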
Each line names hits and unclear results; the compound was inactive in the other large screens. An excerpt weighted towards active compounds, which were near 28% of everything screened.

CC(C)NC(=O)N(O)C1N(Cc2ccc3c(c2)OCO3)C(=S)SC1(C)C (configuration not stated)	CYP2C19 inhib 98, CYP2C9 inhib 94
Cc1ccc(Nc2nc(C(=O)NCCCN3CCOCC3)cs2)cc1	none
Nn1c(SCc2nc3ccccc3[nH]2)nnc1-c1cccnc1	none
CC(C)NC(=O)NC(=O)COc1cccc2c1OC(C)(C)C2	CYP2C19 inhib 93
CCN(CC)C(=O)CSc1nc(N)c2c3c(sc2n1)CC(C)CC3 (configuration not stated)	CYP2C19 inhib 56, CYP2C9 inhib 54, DAT uptake mod 2.1 (no result: D1 allo mod)
CC(=O)NS(=O)(=O)c1ccc(N)cc1	none (no result: CYP2C19 inhib, CYP2C9 inhib, CYP2C9 act, CYP2C19 act)
C#Cc1ccc([C@@H]2C=C(C(=O)N3CCN(Cc4ccccc4)CC3)O[C@H](OCC)[C@H]2CCCO)cc1	none (no result: CYP2C19 inhib, D1 allo mod, CYP2C9 inhib, CYP2C9 act, CYP2C19 act)
O=C(COC(=O)c1ccc(Br)o1)Nc1cccc(S(=O)(=O)N2CCCCCC2)c1	CYP2C19 inhib 96, CYP2C9 inhib 92 (no result: D1 allo mod)
O=S(NC1CCCCC1)C12CC3CC(CC(C3)C1)C2 (configuration not stated)	none (no result: D1 allo mod)
CCCOC(=S)NC(=O)c1sc2ccccc2c1Cl	CYP2C9 inhib 68 (no result: D1 allo mod)
Cn1cc(C(CC(=O)O)C(=O)O)c2ccccc21 (configuration not stated)	none (no result: D1 allo mod)
CCCCn1nnnc1SCC(=O)NNC(=O)C1CCCCC1	none (no result: D1 allo mod)
Cc1noc(C)c1S(=O)(=O)N1CCC(C(=O)Nc2ccc(OC(F)(F)F)cc2)CC1	none (no result: D1 allo mod)
COc1ccc2nc(NC(=O)CN(C)S(=O)(=O)c3cccs3)sc2c1	CYP2C19 inhib 79.8, CYP2C9 inhib 61.6 (no result: D1 allo mod)
O=C(Cn1nnc(-c2cccs2)n1)N1CCc2ccccc2C1	none
Clc1ccccc1Cn1nnc(-c2cccs2)n1	none
Cc1ccc(C)c(Cn2nnc3c(=O)[nH]c(C4CCN(C(=O)c5cccs5)CC4)nc32)c1	CYP2C19 inhib 51, CYP2C9 inhib 88 (no result: D1 allo mod)
Cn1c(N/N=C/c2ccccc2)nc2sc3c(c2c1=O)CCC3	none (no result: D1 allo mod)
COc1ccc(/C=N/Nc2nccnc2Cl)cc1	CYP2C19 inhib 77.4 (no result: D1 allo mod)
Cc1ccc(N(CC(=O)N/N=C/c2ccco2)S(=O)(=O)c2ccccc2)cc1	none (no result: D1 allo mod)
Cn1c(=O)[nH]c(=O)c2c1nc(Br)n2CCSc1nc2ccccc2o1	none
Cc1cc(C)nc(SCCS(=O)(=O)Cc2ccccc2)n1	CYP2C19 inhib 82.9
CCOC(=O)c1c(C)[nH]c(C)c1C(=O)CSc1nnc(-c2ccncc2)n1Cc1ccccc1	CYP2C19 inhib 100, CYP2C9 inhib 98 (no result: D1 allo mod)
CCOCCOC(=O)c1[nH]c2c(c1C)C(=O)CC(c1ccc(N(C)C)cc1)C2 (configuration not stated)	CYP2C9 inhib 85
O=c1/c(=C\c2cccnc2)sc2nc3ccccc3n12	none
COC(=O)c1cc(S(=O)(=O)N2CCC(C)CC2)ccc1F	CYP2C19 inhib 88
CC1CCc2c(sc(N)c2C(=O)OC(C)C)C1 (configuration not stated)	none (no result: D1 allo mod)
C=CCc1ccc(OCCOc2ccc(/C=N/n3cnnc3)cc2OCC)c(OC)c1	CYP2C19 inhib 61.3 (no result: D1 allo mod)
COc1ccc2c(C)cc(SCc3c(C)noc3C)nc2c1	CYP2C19 inhib 50.5, CYP2C9 inhib 57.0 (no result: D1 allo mod)
C=CCn1c(SCc2nc3ccccc3[nH]2)nnc1-c1ccncc1	CYP2C19 inhib 93.2
Cc1ccccc1NC(=O)CCSc1nnnn1-c1ccccc1	none (no result: CYP2C19 inhib, D1 allo mod, CYP2C9 inhib, CYP2C9 act, CYP2C19 act)
COC(=O)COc1ccc(S(=O)(=O)Nc2ccc(C(N)=O)cc2)cc1C	CYP2C9 inhib 54.8 (no result: D1 allo mod)
NC(=O)CC[C@@H]1NC(=O)C(Cc2ccc(O)cc2)NC(=O)c2cc([N+](=O)[O-])cc(F)c2NCCC[C@@H](C(N)=O)NC1=O (some centres not stated)	none (no result: CYP2C19 inhib, D1 allo mod, CYP2C9 inhib, CYP2C9 act, CYP2C19 act)
COc1cccc(C2=NO[C@@H]3C(=O)N(Cc4ccccc4)C(=O)[C@H]23)c1OC	CYP2C19 inhib 97.2, CYP2C9 inhib 88.4
C=C(C)n1c(=O)[nH]c2ccccc21	none
CC(NC(=O)CCc1ccc(S(=O)(=O)NC2CCCCC2)cc1)c1ccccc1 (configuration not stated)	CYP2C19 inhib 96.0, CYP2C9 inhib 79.3 (no result: D1 allo mod)

High-throughput results as filed in PubChem.
